Laboratory results as given in PubChem BioAssay (Tox21).
Where “and” joins values, the source holds several entries; their conditions need not be identical. Identical values can stand only once. Records with an inconclusive call do not appear. Where a call stands in place of a potency, no number is given. Where a structure was tested more than once in an assay, its records may differ in their call. Calls of active or inactive are those of the source. Unless noted, calls follow the shape of the dose curve; as a rule, active = well fitted curve in the direction sought with a large enough effect in the repeat runs; inconclusive = weak or mixed curves; inactive = no such curve, though single readings can be large; an effect the other way counts as inactive or inconclusive.

Experiments:
[1] = qHTS assay for small molecules that induce genotoxicity in human embryonic kidney cells expressing luciferase-tagged ATAD5 (AID 651632); also: nearly all actives have a fitted effect of over 15% in size; also: potency is read from the fitted curve at half-maximal effect
In short: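 Quantitative HTS in HEK293T expressing luciferase-tagged ATAD5, whose levels rise upon DNA damage. Exposure ran 16 hr at 37C and 5% CO2, with luminescence read 30 min after Amplite addition at room temperature.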

[2] = qHTS assay for small molecule agonists of the p53 signaling pathway - cell viability (AID 651633; calls by dose curve; also: nearly all actives have a fitted effect of over 30% in size; also: potency is read from the fitted curve at half-maximal effect)
In short: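 p53RE-bla cells were treated with compound for 16 hours at 37 C. Cytotoxicity was then measured as CellTiter-Glo luminescence after 30 min at room temperature.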

[3] = qHTS assay for small molecules that induce genotoxicity in human embryonic kidney cells expressing luciferase-tagged ATAD5 - cell viability (AID 651634; calls by dose curve; also: nearly all actives have a fitted effect of over 25% in size)
In short: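 After 15.5 hr incubation with compound at 37C, 5% CO2, HEK293T ATAD5-luciferase cells received CellTiter-Fluor reagent; fluorescence intensity was quantified following 30 min at 37C.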

[4] = qHTS assay for small molecule disruptors of the mitochondrial membrane potential - cell viability (AID 720634; calls by dose curve;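 also: human HepG2 liver cancer cells; nearly all actives have a fitted effect of over 20% in size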)
In short: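 ATP-based luminescent viability readout (CellTiter-Glo, 30 min, room temperature) in HepG2 cells multiplexed with the m-MPI membrane potential dye; compound exposure lasted 1 hr at 37 C.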

[5] = qHTS assay for small molecule disruptors of the mitochondrial membrane potential (AID 720635); also: potency is read from the fitted curve at half-maximal effect
In short: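 HepG2 cells exposed to compound 1 hr at 37C, then Mito-MPS dye 30 min. Ratio read of aggregate (540/590 nm) versus monomer (490/535 nm) fluorescence.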

[6] = qHTS assay to test for compound auto fluorescence at 590 nm (red) in HepG2 cells (AID 720674)
In short: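 HepG2 cells, 2,000 per well in MEM with 10% FBS, attached overnight at 37 C, then got 23 nL compound or DMSO. After 1 hr at 37 C, 5% CO2, red fluorescence was read at 540/590 nm against Rose Bengal sodium as reference.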

[7] = qHTS assay to test for compound auto fluorescence at 535 nm (green) in HepG2 cells (AID 720675)
[8] = qHTS assay to test for compound auto fluorescence at 460 nm (blue) in HEK293 cells (AID 720678)
In short: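 HEK293, 2,000 cells/well, 10% dialyzed FBS; attach 4-5 hr 37C; pin compound or DMSO; o/n 37C/5% CO2; fluorescence 405/460 nm; triamterene-equivalent units.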

[9] = qHTS assay to test for compound auto fluorescence at 590 nm (red) in HEK293 cells (AID 720679)
In short: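 Intensity at 540nm excitation and 590nm emission is reported as Rose Bengal sodium-equivalent autofluorescence. Measurements followed overnight exposure (37C, 5% CO2) of HEK293 cells, 2,000 per well, to 23 nL compound.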

[10] = qHTS assay to test for compound auto fluorescence at 535 nm (green) in HEK293 cells (AID 720680)
[11] = qHTS assay to test for compound auto fluorescence at 460 nm (blue) in HEK293 cell free culture (AID 720681)
In short: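 Compounds were added to cell-free DMEM with 10% FBS and fluorescence read directly. The blue channel used 405 nm excitation and 460 nm emission, with triamterene as the reference fluorophore.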

[12] = qHTS assay to test for compound auto fluorescence at 535 nm (green) in HEK293 cell free culture (AID 720682)
In short: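 Steps: dispense DMEM/10% FBS into empty wells; pin in compound or DMSO; measure fluorescence at 485/535 nm. Values are fluorescein equivalents.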

[13] = qHTS assay to test for compound auto fluorescence at 590 nm (red) in HEK293 cell free culture (AID 720683)
In short: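 Cell-free wells of DMEM with 10% FBS received compound, and intrinsic fluorescence was read at excitation/emission 540/590 nm. Values expressed as equivalence to Rose Bengal sodium.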

[14] = qHTS assay to test for compound auto fluorescence at 590 nm (red) in HepG2 cell free culture (AID 720684)
In short: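 Auto fluorescence equivalency versus Rose Bengal sodium, red channel Ex/Em 540/590 nm; compounds in cell-free MEM/10% FBS; DMSO vehicle control.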

[15] = qHTS assay to test for compound auto fluorescence at 460 nm (blue) in HepG2 cell free culture (AID 720685)
In short: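 Cell-free plates of MEM plus 10% FBS received 23 nL compound or DMSO vehicle; blue-channel (405/460 nm) intensity scored against triamterene as reference fluorophore.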

[16] = qHTS assay to test for compound auto fluorescence at 535 nm (green) in HepG2 cell free culture (AID 720686)
[17] = qHTS assay to test for compound auto fluorescence at 460 nm (blue) in HepG2 cells (AID 720687)
In short: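 HepG2 cells in MEM with 10% FBS, attached overnight at 37 C, were exposed to compound or DMSO for 1 hr at 37 C, 5% CO2. Blue fluorescence was read at 405/460 nm, with triamterene as reference fluorophore.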

[18] = target: Glucocorticoid receptor (Homo sapiens) (UniProt P04150); test: qHTS assay to identify small molecule agonists of the glucocorticoid receptor (GR) signaling pathway (AID 720691; active = well fitted activation curve with a large enough effect in the signal ratio in the repeat runs, not every such curve was filed as active; the % refers to the signal ratio; also: potency is read from the fitted curve at half-maximal effect); conditions: GR-bla HeLa, beta-lactamase reporter ratio, 18 h; activation: at 62.4 µM (top of the series)
In short: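 Cells: GR-bla HeLa, endogenous GR with stably integrated GRE-beta-lactamase reporter. Treatment 18 h, 37 C, compounds delivered in DMSO. Detection via LiveBLAzer B/G FRET substrate, 2 h RT, fluorescence intensity.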

[19] = target: Glucocorticoid receptor (Homo sapiens) (UniProt P04150); test: qHTS assay to identify small molecule antagonists of the glucocorticoid receptor (GR) signaling pathway (AID 720692; active = well fitted inhibition curve with a large enough effect in the signal ratio in the repeat runs, not every such curve was filed as active; the % refers to the signal ratio)
In short: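 Quantitative HTS in antagonist format: HeLa cells expressing endogenous GR and a stably integrated GRE-bla reporter, stimulated with 5 nM dexamethasone (final) alongside test compounds for 18 h.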

Sequence of Glucocorticoid receptor (Homo sapiens) (P04150 whole entry, looked up): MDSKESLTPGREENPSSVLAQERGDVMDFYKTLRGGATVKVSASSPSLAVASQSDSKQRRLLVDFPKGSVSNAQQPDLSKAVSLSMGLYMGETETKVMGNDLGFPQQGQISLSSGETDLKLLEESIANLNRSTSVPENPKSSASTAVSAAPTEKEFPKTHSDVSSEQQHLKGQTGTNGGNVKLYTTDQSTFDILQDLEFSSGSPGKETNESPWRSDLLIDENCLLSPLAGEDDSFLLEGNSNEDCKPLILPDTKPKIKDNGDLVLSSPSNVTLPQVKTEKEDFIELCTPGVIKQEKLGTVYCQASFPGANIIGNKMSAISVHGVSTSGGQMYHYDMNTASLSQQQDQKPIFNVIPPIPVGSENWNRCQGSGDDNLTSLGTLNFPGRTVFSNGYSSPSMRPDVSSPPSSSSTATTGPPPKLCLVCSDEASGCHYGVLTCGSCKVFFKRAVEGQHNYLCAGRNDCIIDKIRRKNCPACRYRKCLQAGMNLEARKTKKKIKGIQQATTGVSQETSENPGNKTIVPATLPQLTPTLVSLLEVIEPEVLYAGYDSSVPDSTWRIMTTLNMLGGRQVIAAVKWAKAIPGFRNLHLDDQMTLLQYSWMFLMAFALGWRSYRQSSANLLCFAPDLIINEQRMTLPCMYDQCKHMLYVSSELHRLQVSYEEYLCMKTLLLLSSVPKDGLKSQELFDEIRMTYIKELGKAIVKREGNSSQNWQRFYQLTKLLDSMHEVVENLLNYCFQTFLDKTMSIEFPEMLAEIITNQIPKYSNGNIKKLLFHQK

SMILES	Potency [1]	Potency [2]	Potency [3]	Potency [4]	Potency [5]	outcome [6]	Potency [7]	Potency [8]	outcome [9]	outcome [10]	Potency [11]	outcome [12]	outcome [13]	outcome [14]	Potency [15]	Potency [16]	Potency [17]	Potency [18]	Potency [19]
N[C@H](C(=O)O)[C@@H]1CC(Cl)=NO1	inactive	13.3 µM (active)	inactive	inactive	inactive	inactive	inactive	inactive	inactive	inactive	inactive	inactive	inactive	inactive	inactive	inactive	inactive	–	–
C/C(=C(/CCO)SSCC1CCCO1)N(C=O)Cc1cnc(C)nc1N (stereo not drawn)	inactive	inactive	inactive	inactive	inactive	inactive	inactive	inactive	inactive	inactive	inactive	–	inactive	inactive	inactive	inactive	inactive	inactive and 21.3 µM (active)	inactive
C[C@@H]1O[C@@H](OC[C@H]2O[C@@H](Oc3c(-c4ccc(OCCO)c(OCCO)c4)oc4cc(OCCO)cc(O)c4c3=O)[C@H](O)[C@@H](O)[C@@H]2O)[C@H](O)[C@H](O)[C@H]1O	inactive	inactive	inactive	inactive	inactive	inactive	inactive	–	–	inactive	inactive	inactive	inactive	inactive	inactive	inactive	inactive	inactive	inactive
CCN(CC)CCn1c(=O)c(Cc2ccc(OC)cc2)nc2ccccc21	inactive	inactive	inactive	inactive	inactive	inactive	inactive	inactive	inactive	inactive	inactive	inactive	inactive	inactive	inactive	inactive	inactive	inactive	inactive
OCCCNc1ccccc1	inactive	inactive	inactive	inactive	inactive	–	inactive	inactive	inactive	inactive	inactive	inactive	inactive	inactive	inactive	inactive	inactive	inactive	inactive
CC12CCC(C1)C(C)(C)C2=O (stereo not drawn)	inactive	inactive	inactive	inactive	inactive	inactive	inactive	inactive	inactive	inactive	inactive	inactive	inactive	inactive	inactive	–	inactive	–	–
O=C(O)[C@H]1CN(C/C=C/P(=O)(O)O)CCN1	inactive	inactive	inactive	inactive	inactive	inactive	inactive	inactive	inactive	inactive	inactive	inactive	inactive	inactive	inactive	–	inactive	inactive	inactive
O=C1CCCCCCCCCCCCCC1	inactive	inactive	inactive	inactive	48.6 µM (active)	inactive	inactive	inactive	inactive	–	inactive	inactive	inactive	inactive	inactive	inactive	inactive	inactive	inactive
COc1c(O)cc2c(c1O)[C@@H]1O[C@H](CO)[C@@H](O)[C@H](O)[C@H]1OC2=O	inactive	inactive	inactive	inactive	inactive	inactive	inactive	inactive	–	inactive	inactive	inactive	inactive	inactive	inactive	inactive	inactive	inactive	inactive
Cc1cc(CC(C)CC(C)(C)C)n(O)c(=O)c1 (stereo not drawn) (tested in a mixture with another compound)	13.3 µM (active)	29.8 µM (active)	inactive	inactive	3.35 µM (active)	inactive	inactive	inactive	inactive	–	inactive	inactive	inactive	inactive	inactive	inactive	inactive	–	–
CC(=O)OCC1=C(C(=O)O)N2C(=O)[C@@H](NC(=O)Cc3ccccc3)[C@H]2SC1	inactive	inactive	inactive	inactive	inactive	inactive	inactive	inactive	inactive	–	inactive	inactive	inactive	inactive	inactive	inactive	inactive	inactive	inactive
CO/N=C(\C(=O)N[C@@H]1C(=O)N2C(C(=O)O)=C(COC(C)=O)CS[C@H]12)c1csc(N)n1 (stereo in doubt)	inactive	inactive	inactive	inactive	inactive	inactive	inactive	inactive	inactive	inactive	inactive	inactive	inactive	inactive	inactive	inactive	inactive	inactive	inactive
CCCn1c(=O)[nH]c(=O)c2[nH]cnc21	inactive	inactive	inactive	inactive	inactive	inactive	inactive	inactive	inactive	–	inactive	inactive	inactive	inactive	inactive	inactive	inactive	–	–
